Results on eleven compounds are retold here after ChEMBL document CHEMBL3988442, “University of Dundee, Small-Polar-MMV Screening Library” (2021).

For some of these results: Results with a measured potency or affinity are listed apart.

Holding throughout (parameters): scale not given: direction of the effect not stated beside the values
The target in assay [1] is Protein translocase subunit SecA (Escherichia coli (strain K12)) (UniProt P10408). Kind of assay: Assay to Identify E. coli SecA ATPase Inhibitors. The format is functional. The conditions noted are these: 30 µM.
In assay [2] the target is T1, Ubiquitin-activating enzyme e1, putative (Leishmania donovani (strain BPK282A1)) (UniProt E9BSI1).
T1 sequence (whole entry): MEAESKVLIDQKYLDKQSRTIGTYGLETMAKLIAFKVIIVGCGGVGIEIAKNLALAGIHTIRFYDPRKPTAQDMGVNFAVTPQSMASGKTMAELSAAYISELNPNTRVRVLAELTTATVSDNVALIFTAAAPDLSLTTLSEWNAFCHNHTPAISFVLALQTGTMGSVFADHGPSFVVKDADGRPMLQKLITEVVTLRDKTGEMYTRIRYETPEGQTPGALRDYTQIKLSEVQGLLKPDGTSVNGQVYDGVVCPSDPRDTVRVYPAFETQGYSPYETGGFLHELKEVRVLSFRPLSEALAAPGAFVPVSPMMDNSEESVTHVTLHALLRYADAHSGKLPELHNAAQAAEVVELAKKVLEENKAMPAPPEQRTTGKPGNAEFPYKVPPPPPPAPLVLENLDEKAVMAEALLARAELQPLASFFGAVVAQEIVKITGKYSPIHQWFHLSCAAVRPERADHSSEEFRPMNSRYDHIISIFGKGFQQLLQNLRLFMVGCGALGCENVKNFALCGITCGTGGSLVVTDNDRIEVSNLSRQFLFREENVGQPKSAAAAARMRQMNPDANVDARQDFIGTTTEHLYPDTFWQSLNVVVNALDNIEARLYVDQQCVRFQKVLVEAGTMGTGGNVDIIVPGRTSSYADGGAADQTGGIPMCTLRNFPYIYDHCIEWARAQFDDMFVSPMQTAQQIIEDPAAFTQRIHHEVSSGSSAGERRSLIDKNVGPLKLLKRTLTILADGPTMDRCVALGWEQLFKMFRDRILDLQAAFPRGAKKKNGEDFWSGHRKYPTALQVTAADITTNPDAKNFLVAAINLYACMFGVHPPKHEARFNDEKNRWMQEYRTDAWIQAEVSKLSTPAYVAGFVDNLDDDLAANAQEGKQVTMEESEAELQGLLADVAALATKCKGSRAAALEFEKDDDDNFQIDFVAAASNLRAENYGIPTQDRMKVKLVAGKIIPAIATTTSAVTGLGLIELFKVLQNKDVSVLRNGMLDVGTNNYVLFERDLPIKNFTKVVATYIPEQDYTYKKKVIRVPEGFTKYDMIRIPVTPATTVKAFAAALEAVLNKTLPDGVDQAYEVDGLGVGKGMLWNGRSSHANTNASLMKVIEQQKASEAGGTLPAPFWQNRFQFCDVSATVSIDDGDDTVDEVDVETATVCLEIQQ
Kind of assay: Leishmania donovani Ubiquitin Activating Enzyme (LdE1). Type of assay: functional. The conditions noted are these: 30 µM.

Assay [3] concerns the target AMP-activated protein kinase, AMPK (Homo sapiens) (UniProt P54646+O43741+P54619+Q9UGJ0+Q9Y478+Q13131+Q9UGI9). Kind of assay: AMP-dependent Kinase enzyme assay. An in vitro enzyme assay that detects ADP turnover that is directly proportional to AMPK activity. This uses naive AMPK that is activated during the assay with MK-8722. Type of assay: functional. The conditions noted are these: 30 µM.

The target in assay [4] is Sialic acid-binding Ig-like lectin 9 (Homo sapiens) (UniProt Q9Y336). Kind of assay: Hs-Siglec9 ALPHAscreen SOP 20170721. The conditions noted are these: 10 µM. A general note: Alpha assays give light when donor and acceptor beads are brought close together.
A further assay deals with Trypanosoma cruzi. Kind of assay: Trypanosoma cruzi phosphomannomutase and mannose-1-phosphate guanylyltransferase assay. The settings on record: 10 µM. The format is functional.
Assay [5] addresses T2, Arginase-2, mitochondrial (Homo sapiens) (UniProt P78540).
T2 sequence (whole entry): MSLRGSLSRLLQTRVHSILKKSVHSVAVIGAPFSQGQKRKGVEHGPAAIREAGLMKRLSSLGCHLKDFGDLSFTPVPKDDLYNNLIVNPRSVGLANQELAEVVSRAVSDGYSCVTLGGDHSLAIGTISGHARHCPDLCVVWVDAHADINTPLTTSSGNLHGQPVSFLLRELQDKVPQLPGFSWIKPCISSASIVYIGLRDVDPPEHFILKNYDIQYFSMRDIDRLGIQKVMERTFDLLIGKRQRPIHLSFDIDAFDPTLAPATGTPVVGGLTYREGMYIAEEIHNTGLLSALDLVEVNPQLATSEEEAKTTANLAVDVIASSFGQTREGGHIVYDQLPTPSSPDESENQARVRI
Kind of assay: in vitro enzyme assay to detect the production of urea directly proportional to the activity of Arginase II. Further: in the data most compounds retested in dose-response had high values. The format is functional. The conditions noted are these: 33.3 µM.

For assay [6], the target named is T3, Proteasome subunit beta (Trypanosoma cruzi) (UniProt O96673).
T3 sequence (whole entry): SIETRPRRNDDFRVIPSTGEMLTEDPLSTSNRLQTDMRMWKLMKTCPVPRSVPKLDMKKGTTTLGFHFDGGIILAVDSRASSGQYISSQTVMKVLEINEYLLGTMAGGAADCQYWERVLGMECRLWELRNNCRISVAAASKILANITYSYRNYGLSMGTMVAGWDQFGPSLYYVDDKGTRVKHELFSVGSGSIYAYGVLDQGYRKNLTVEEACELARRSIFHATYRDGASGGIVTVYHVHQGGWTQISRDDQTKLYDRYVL
Put plainly: Trypanosoma cruzi proteasome chymotrypsin-like activity (TcProtChymo) assay. Further: in the data most compounds retested in dose-response had high values. The settings on record: 9.37 µM. Type of assay: functional.

The species named for the next assay is Homo sapiens. Kind of assay: To identify inhibition of the IFN signalling (Jak-Stat) pathway via expression of an eGFP reporter gene under the control of an IFN-stimulated response element (ISRE) containing MxA promoter. Type of assay: functional. The conditions noted are these: 30 µM.
For assay [7], the target named is T4, Tyrosyl-tRNA synthetase, putative (Trypanosoma cruzi (strain CL Brener)) (UniProt Q4DSP6).
T4 sequence (whole entry): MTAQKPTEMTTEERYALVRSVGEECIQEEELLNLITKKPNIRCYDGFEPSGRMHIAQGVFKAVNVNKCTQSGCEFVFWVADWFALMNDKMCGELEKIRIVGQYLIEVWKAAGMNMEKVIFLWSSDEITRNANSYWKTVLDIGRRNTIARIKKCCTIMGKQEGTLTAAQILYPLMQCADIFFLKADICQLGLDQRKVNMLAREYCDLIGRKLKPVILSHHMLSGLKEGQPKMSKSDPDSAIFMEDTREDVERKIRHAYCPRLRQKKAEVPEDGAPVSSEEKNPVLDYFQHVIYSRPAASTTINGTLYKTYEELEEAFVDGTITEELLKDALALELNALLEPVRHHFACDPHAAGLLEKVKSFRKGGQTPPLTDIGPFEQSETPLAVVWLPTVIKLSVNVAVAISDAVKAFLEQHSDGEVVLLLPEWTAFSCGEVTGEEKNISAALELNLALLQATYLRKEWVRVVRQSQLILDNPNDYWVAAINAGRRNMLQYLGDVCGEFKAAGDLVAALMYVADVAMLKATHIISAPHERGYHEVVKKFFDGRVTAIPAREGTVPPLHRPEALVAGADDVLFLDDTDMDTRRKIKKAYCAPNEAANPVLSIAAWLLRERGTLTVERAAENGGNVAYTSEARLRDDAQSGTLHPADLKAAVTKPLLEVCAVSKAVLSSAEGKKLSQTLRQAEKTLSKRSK
Kind of assay: Trypanosoma cruzi tyrosyl tRNA synthetase (TcYRS) _High Tyrosine SOP. Further: in the data most compounds retested in dose-response had high values. Type of assay: functional. The conditions noted are these: 30 µM.

For assay [8], the target named is T4, Tyrosyl-tRNA synthetase, putative (Trypanosoma cruzi (strain CL Brener)). Kind of assay: Trypanosoma cruzi tyrosyl tRNA synthetase (TcYRS) SOP. The conditions noted are these: 30 µM. The format is functional.
Assay [9] concerns the target Chromo domain-containing protein 1 (Saccharomyces cerevisiae (strain ATCC 204508 / S288c) (Baker's yeast)) (UniProt P32657). Kind of assay: ScCHD-1 Enzyme Inhibition Assay. Further: in the data most compounds retested in dose-response had high values. The conditions noted are these: 30 µM. Type of assay: functional.

Chain of Protein translocase subunit SecA (Escherichia coli (strain K12)) (P10408 whole entry): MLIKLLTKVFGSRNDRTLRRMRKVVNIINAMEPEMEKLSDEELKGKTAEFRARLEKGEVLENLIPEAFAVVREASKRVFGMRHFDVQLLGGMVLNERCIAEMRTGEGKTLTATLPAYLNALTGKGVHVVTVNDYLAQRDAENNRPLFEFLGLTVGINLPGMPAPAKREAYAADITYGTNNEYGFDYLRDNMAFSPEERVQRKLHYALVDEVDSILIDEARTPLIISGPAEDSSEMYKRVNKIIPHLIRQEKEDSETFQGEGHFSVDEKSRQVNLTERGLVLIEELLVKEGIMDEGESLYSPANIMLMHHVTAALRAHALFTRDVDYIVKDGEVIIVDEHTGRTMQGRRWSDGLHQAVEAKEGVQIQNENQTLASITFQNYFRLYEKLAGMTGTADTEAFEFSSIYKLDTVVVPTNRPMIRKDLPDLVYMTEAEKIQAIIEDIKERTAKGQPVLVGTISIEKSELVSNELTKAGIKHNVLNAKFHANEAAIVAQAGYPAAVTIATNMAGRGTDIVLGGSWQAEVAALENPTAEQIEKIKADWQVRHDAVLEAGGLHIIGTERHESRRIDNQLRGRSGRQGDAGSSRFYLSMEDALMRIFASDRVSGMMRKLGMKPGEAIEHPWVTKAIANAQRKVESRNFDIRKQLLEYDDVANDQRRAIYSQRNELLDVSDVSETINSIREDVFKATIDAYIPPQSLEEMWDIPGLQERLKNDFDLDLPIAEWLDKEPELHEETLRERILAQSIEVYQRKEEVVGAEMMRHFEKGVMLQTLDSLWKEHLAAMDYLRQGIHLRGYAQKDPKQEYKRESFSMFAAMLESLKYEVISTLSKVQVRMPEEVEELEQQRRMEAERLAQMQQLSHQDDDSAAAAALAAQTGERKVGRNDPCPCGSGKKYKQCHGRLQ
Chain of Sialic acid-binding Ig-like lectin 9 (Homo sapiens) (Q9Y336 whole entry): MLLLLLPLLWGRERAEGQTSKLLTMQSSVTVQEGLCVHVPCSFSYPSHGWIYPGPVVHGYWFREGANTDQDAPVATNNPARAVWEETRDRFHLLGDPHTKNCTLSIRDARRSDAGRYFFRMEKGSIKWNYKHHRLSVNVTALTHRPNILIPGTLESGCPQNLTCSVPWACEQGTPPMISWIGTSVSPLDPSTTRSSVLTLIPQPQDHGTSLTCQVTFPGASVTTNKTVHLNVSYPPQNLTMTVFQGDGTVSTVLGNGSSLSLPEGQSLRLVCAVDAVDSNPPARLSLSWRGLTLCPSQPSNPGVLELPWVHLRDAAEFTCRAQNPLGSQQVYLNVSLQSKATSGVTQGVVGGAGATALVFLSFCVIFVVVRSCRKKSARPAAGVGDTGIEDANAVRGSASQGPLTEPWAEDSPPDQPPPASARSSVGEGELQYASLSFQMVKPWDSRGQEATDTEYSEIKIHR
Chain of Chromo domain-containing protein 1 (Saccharomyces cerevisiae (strain ATCC 204508 / S288c) (Baker's yeast)) (P32657 whole entry, the tested form may be a part): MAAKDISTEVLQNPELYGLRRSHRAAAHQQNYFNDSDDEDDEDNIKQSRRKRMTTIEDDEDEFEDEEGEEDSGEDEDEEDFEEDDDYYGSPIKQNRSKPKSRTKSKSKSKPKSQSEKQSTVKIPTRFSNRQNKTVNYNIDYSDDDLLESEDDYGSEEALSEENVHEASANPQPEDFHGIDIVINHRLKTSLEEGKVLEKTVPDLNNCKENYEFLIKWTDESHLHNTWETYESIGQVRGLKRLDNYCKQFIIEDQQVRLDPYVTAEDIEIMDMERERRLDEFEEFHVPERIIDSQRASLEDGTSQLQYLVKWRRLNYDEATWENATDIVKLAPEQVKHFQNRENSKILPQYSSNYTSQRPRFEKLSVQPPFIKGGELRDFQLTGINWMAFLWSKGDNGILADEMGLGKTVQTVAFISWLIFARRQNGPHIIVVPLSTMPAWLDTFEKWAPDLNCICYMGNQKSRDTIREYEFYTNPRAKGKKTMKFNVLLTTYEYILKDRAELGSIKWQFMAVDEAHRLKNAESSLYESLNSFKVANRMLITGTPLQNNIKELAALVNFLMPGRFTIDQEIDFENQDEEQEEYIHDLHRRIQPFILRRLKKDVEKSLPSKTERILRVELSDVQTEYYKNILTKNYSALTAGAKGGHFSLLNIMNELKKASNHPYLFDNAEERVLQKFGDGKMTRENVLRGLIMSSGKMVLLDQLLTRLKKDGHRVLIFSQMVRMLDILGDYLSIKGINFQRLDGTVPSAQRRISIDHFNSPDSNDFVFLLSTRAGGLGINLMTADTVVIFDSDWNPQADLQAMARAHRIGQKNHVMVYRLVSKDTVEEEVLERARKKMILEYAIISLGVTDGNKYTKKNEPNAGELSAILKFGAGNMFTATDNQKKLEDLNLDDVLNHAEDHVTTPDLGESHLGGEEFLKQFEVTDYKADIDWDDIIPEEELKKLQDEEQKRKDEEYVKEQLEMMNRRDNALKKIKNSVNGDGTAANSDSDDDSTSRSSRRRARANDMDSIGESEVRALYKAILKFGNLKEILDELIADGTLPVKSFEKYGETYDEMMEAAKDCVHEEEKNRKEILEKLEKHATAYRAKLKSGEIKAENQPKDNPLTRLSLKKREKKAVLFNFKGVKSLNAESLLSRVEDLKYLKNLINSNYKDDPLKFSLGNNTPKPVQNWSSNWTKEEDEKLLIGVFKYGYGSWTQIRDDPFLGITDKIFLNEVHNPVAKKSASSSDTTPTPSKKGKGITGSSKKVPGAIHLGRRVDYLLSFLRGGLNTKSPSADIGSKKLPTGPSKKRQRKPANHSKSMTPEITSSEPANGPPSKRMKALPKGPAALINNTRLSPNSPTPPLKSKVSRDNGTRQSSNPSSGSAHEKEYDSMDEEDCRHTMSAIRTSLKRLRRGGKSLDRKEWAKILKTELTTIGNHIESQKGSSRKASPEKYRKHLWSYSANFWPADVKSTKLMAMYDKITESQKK

Turning to `Cc1nnc2n1CCN(C(=O)c1cc(C)n(-c3ccccn3)c1C)C2`, the Percent Effect in assay [1] was -5.88%; in assay [2], 13.2%; in assay [3] it was -9.47%; in [4], 3.77%; in the assay on Trypanosoma cruzi, -1.03%; in assay [5] it was 3.6%. For the same compound, the Percent Effect in [6] stood at 17%; in the assay filed under Homo sapiens, 4.26%; in [7] it was 4.43%; in assay [8], 13.6%; in assay [9], 2.79%.
For the compound `CC(C)c1nccn1C1CCCN(C(=O)c2cnn(C)c2C2CC2)C1` (stereo unspecified), the Percent Effect in [1] was -1.82%; in assay [2] it was 13.2%; in assay [3], -2.81%; in assay [4] it was -2.13%; with Trypanosoma cruzi, 2.71%; in assay [5] it was -5.75%. The Percent Effect in assay [6] was 6.34%; in the assay filed under Homo sapiens, -7.13%; in assay [7] it was 13.3%; in assay [8] it was 25.9%; in assay [9] it was -8.69%.
For `Cc1cc(CNC(=O)NC(C)c2ccc(N3CCOCC3)cc2)no1` (stereo unspecified), the Percent Effect in assay [1] was -5.74%; in assay [2], 10.4%; in assay [3], -1.83%; in assay [4] it was 16.5%; in the assay on Trypanosoma cruzi, 5.61%; in assay [5], -6.9%. Moreover, the Percent Effect in assay [6] is 11.8%; in the assay listed under Homo sapiens, -5.95%; in [7] it was 4.3%; in assay [8], 8.64%; in [9] it was -6.04%.
For the compound `CC(=O)NCC(=O)N1CCC2(CC1)CN(c1cccnc1)C(=O)CO2`, the Percent Effect is -1.82% in [1]; 13.5% in [2]; -3.23% in [3]; -10.1% in assay [4]; -3.42% with Trypanosoma cruzi; 2.87% in assay [5]. The Percent Effect was 26.2% in [6]; -0.0812% in the assay filed under Homo sapiens; -1.08% in assay [7]; 10.3% in assay [8]; 0.305% in assay [9].
For `CCn1cnnc1C1CCN(C(=O)c2cnc3ccccc3n2)CC1`, the Percent Effect in [1] was -1.53%; in assay [2], 5.26%; in [3] it was 5.47%; in assay [4], 3.25%; in the assay with Trypanosoma cruzi, 5.75%; in assay [5], -11.8%. The Percent Effect in assay [6] was 13.7%; in the assay listed under Homo sapiens, -15.4%; in assay [7] it was 0%; in [8], 2.6%; in [9], 1.06%.
For `O=C(CC1CC1)N1CC[C@H]2[C@@H]1CCC(=O)N2c1cccnc1`, the Percent Effect is 3.01% in assay [1]; 10.8% in assay [2]; 7.09% in assay [3]; -6.56% in assay [4]; -4.79% with Trypanosoma cruzi; 4.14% in assay [5]. The Percent Effect in assay [6] was 22.9%; in the assay listed under Homo sapiens, 2.55%; in assay [7], 1.08%; in assay [8] it was 12.8%; in [9] it was -1.6%.
As to `CC(=O)N1CCCC(Cc2cncc(Br)c2)CC1` (stereo unspecified), the Percent Effect was -8.44% in [1]; 12.2% in [2]; -0.231% in assay [3]; 1.66% in [4]; 2.77% in the assay with Trypanosoma cruzi; -2.09% in [5]. Further, the Percent Effect in assay [6] was 16.4%; in the assay filed under Homo sapiens, 24.7%; in [7], 5.38%; in [8] it was 6.49%; in [9], -26.1%.
As to `Cc1ccc(N2CCCN(C(=O)CC3CCCO3)CC2)nn1` (stereo unspecified), the Percent Effect in assay [1] is -2.51%; in assay [2], 21.6%; in [3], -11.8%; in assay [4], 5.27%; in the assay with Trypanosoma cruzi, 3.87%; in assay [5], -8.82%. Moreover, the Percent Effect is 14.8% in assay [6]; 7.13% in the assay filed under Homo sapiens; -1.48% in [7]; 18.5% in assay [8]; -9.23% in assay [9].
As for `CCC(CNC(=O)Nc1cnn(CC)c1)N1CCCC1` (stereo unspecified), the Percent Effect in assay [1] is 0.765%; in [2], 17.7%; in [3], -9.29%; in assay [4] it was -3.26%; with Trypanosoma cruzi, -6.33%; in assay [5], 3.04%. The Percent Effect in assay [6] was 8.27%; in the assay filed under Homo sapiens, 8.67%; in assay [7], 3.45%; in assay [8] it was 16.5%; in assay [9] it was -5.82%.
As to `Cc1cc(N(C)Cc2noc(C)n2)n2nc(C)c(C)c2n1`, the Percent Effect in assay [1] was -2.12%; in [2], 9.72%; in assay [3] it was -8.49%; in assay [4], -4.19%; in the assay with Trypanosoma cruzi it was -1.07%; in [5] it was 3.97%. Besides, the Percent Effect in assay [6] was 15.6%; in the assay listed under Homo sapiens, 9.15%; in [7], 4.21%; in assay [8], 10.3%; in [9], -4.2%.
`CN(C)S(=O)(=O)c1ccc(CN2CCCC2CO)o1` (stereo unspecified): the Percent Effect is -4.59% in [1]; 0% in assay [2]; -2.33% in [3]; 10.6% in [4]; -0.84% with Trypanosoma cruzi; -2.88% in [5]. For the same compound, the Percent Effect in assay [6] was -3.3%; in the assay listed under Homo sapiens, 11.2%; in assay [7] it was 4.43%; in assay [8], 3.7%; in assay [9], 1.24%.
